Bioassay records as filed in PubChem BioAssay.
RORgamma inh: inhibitors of mouse ROR gamma transcriptional activity; P51450; Drosophila S2 Gal4-RORgamma UAS-luciferase reporter, 20 h; Potency, µM (series often up to 53.6 µM), hits mostly inhibitors; actives 5.4% (n = 310,000); AID 2551; further: nearly all actives have a fitted effect of over 60% in size
Target sequence (P51450 whole entry, looked up, the tested form may be a part): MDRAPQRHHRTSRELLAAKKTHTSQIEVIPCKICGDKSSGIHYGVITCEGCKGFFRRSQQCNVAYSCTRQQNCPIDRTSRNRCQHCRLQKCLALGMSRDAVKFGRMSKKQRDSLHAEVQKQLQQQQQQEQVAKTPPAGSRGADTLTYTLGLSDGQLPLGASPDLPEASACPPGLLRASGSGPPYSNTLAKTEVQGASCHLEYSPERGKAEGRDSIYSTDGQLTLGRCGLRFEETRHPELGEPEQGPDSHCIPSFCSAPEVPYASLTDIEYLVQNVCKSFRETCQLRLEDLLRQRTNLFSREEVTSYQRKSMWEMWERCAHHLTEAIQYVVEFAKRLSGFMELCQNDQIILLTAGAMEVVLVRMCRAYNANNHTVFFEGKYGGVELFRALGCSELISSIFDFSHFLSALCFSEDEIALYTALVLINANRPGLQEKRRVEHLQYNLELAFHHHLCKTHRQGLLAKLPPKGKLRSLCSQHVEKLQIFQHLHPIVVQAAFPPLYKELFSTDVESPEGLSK
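Drosophila Schneider cells stably carrying a metallothionein-driven Gal4 DBD–ROR gamma fusion and a UAS-Photinus luciferase reporter were exposed to compound for 1 hr, then induced with copper sulfate (700 uM final) for 20 hr at ambient temperature before luminescence reading.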
VP16 counter: counter-screen for ROR gamma inhibitors: Gal4-VP16 reporter. Drosophila S2 Gal4-VP16 UAS-luciferase, luminescence, 20 h. Potency, µM (series often up to 53.6 µM), most hits filed as inhibitors. actives 3.5% (n = 310,000). AID 2546;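 further: Gal4-VP16 expression switched on by copper sulfate through the metallothionein promoter; nearly all actives have a fitted effect of over 50% in size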
LDHA block: LDHA (human) enzyme inhibition; P00338; purified LDHA, NADH/diaphorase-resazurin fluorescence; stronger effect = lower value; activity change, % (values are at about 110 or 230 µM); actives 0.15% (n = 480,000); in the data active means activity change below about -30%; inconclusive means mostly about -25% to -30%
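Resorufin fluorescence (ex540/em590), read at 0 and 20 min after diaphorase/resazurin addition, reports the NADH left after a 5 min room-temperature reaction of 2 nM human LDH5 with 0.06 mM NADH and 0.2 mM pyruvate.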
DT40 TDP1 CPT: growth inhibition of DT40 Tdp1-/-;hTDP1 cells with camptothecin (screen for TDP1 inhibitors) | chicken DT40 Tdp1-/-;hTDP1 cells + 20 nM CPT, ATP luminescence, 48 h | Potency, µM (titrated, usually from 46.2 µM), most hits filed as inhibitors | actives 12% (n = 420,000) | AID 686979; further: nearly all actives have a fitted effect of over 55% in size
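Chicken DT40 Tdp1-/- cells stably complemented with human TDP1 were seeded at 400 cells/well in medium containing 20 nM camptothecin, exposed to pin-transferred compounds, and grown at 37 °C for at least 48 hr. Viability was read as ATP luminescence.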
IL1B secr inh: inhibitors of inflammasome signaling (IL-1 beta secretion) | THP-1 LPS/ATP IL-1B secretion, AlphaLISA, 16 h; stronger effect = lower value | activity change, % at 57.5 µM | actives 4.7% (n = 360,000); in the data active means activity change below about -50%; inconclusive means mostly about -30% to -49%
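Secreted IL-1B measured by AlphaLISA bead assay after 16 h compound exposure of THP-1 cells; compounds (final up to 57.5 uM) added 1 h before LPS (250 ng/mL) and ATP (1.25 mM) stimulation; lower signal means less secretion.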
TDP1 cell noCPT: qHTS for Inhibitors of human tyrosyl-DNA phosphodiesterase 1 (TDP1): qHTS in cells in absence of CPT; DT40 Tdp1-/- hTDP1 cells, no CPT, ATP luminescence, 48 h; Potency, µM (doses to about 46.2 µM), usual class: inhibitors; actives 15% (n = 420,000); AID 686978, 2013; further: nearly all actives have a fitted effect of over 55% in size
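Chicken DT40 Tdp1-/- cells stably complemented with human TDP1 were seeded at 400 cells/well with DMSO in place of 20 nM camptothecin. After compound pinning, cells grew at least 48 hr at 37 °C; viability read by CellTiter-Glo luminescence.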
Numbers stand for hits; 0 = inactive; ? = inconclusive; - = no result shown; [ ] = remark or other dose. Only some compounds are listed: those with a hit (about 18% of all), similar ones and a draw of the others. Unless noted, the call rests on the fitted dose curve; in most records, active means well fitted curve in the direction sought with a large enough effect; inconclusive means small, poorly fitted or top-dose-only effect, or another doubt; inactive means no such curve, though single readings can be large; an effect the other way counts as inactive or inconclusive.

SMILES	RORgamma inh	VP16 counter	LDHA block	DT40 TDP1 CPT	IL1B secr inh	TDP1 cell noCPT
COc1ccc(NC(=O)c2ccccc2SCc2ccccc2)cc1	-	-	0	5.2µM	?	4.6µM
C=CC(=O)OC	0	0	-	-	-	-
CN1CC[C@@]2(C)c3cc(O)ccc3N(C)C12 (stereo partly specified)	-	-	0	4µM	-	?
O=C1NC(=O)C2(Cc3ccccc3N3CCCC32)C(=O)N1Cc1ccccc1 (stereo unspecified)	0	0	0	?	0	23.1µM
CC(Cc1ccccc1)NC(=O)/C=C/c1ccc(Cl)cc1 (stereo unspecified)	0	0	0	?	-54.3	?
Cc1ccc(OCC(=O)Nc2ccc(Cl)cc2C(=O)c2ccccc2)cc1	0	0	0	0	0	0
COc1c(C)cc(C(=O)C2CCCN(Cc3cccc(C)n3)C2)cc1C (stereo unspecified)	2.24µM	12.6µM	0	?	0	20.6µM
CN(Cc1ccccc1)C(=O)c1cccc(NC(=O)Cc2ccc([N+](=O)[O-])cc2)c1	-	-	0	23.1µM	?	14.6µM
COC(=O)Cn1cc(C(=O)c2ccccc2F)c2ccccc21	0	0	0	0	0	0
O=P(c1ccccc1)(c1ccccc1)N1CC2(CC2)CC(O)(c2ccccc2)C1 (stereo unspecified)	0	0	-	-	-	-
Cc1cccnc1-n1c(CN2C(=O)c3ccccc3C2=O)nc2ccccc2c1=O	0	0	0	0	0	0
CCOC(=O)c1c(C)[nH]c(C)c1S(=O)(=O)N1CCC(C(=O)N2CCN(c3cccc(Cl)c3)CC2)CC1	-	-	0	?	-	?
Cn1cc(C(=O)OCC(=O)NC2CC2)c2ccccc21	-	-	0	-	-	-
O=c1oc2ccccc2c(O)c1Cc1c(O)c2ccccc2oc1=O	0	0	-	0	-	0
NC(Cc1ccc(Cl)cc1)c1ccccc1 (stereo unspecified)	-	-	0	-	-	-
NCCc1cccc(N)n1	-	-	0	-	-	-
NC(=O)c1cc([N+](=O)[O-])cc([N+](=O)[O-])c1	0	0	0	?	0	?
CC/C(=N\NC(=O)c1ccccc1Cl)c1c(O)n(C2CCCCC2)c(=O)[nH]c1=O	7.94µM	12.6µM	0	0	0	0
COC(=O)C1=C(c2ccc(F)cc2OCc2ccccc2)C[C@@H]2CC[C@H]1N2C(=O)NCc1ccccc1Cl	-	-	0	?	0	?
COc1cc(/C=N/Nc2ccc(S(N)(=O)=O)cc2)cc(OC)c1OC	0	0	0	?	0	21µM
COC(=O)C1=C(c2ccc3ccccc3c2)C[C@@H]2CC[C@H]1N2C(=O)NCc1ccc(F)cc1	-	-	0	?	0	16µM
COc1cccc(-c2nn3c(=O)cc(CN4CCN(C(=O)COc5ccccc5C)CC4)nc3s2)c1	-	-	0	?	-	23.1µM
O=C(CC1CCCCC1)N1CCC(c2nc(-c3ccc(S(=O)(=O)N4CCCC4)cc3)no2)CC1	?	?	0	20.6µM	0	8.2µM
CN1CCC2(CC1)NC(=O)c1ccccc1N2	0	0	0	0	0	0
O=c1[nH]c(=O)n(-c2ccccc2)c(O)c1/C=C1/C(c2ccccc2)=Nc2ccccc21	0	?	0	2.06µM	0	2.31µM
SMILES	RORgamma inh	VP16 counter	LDHA block	DT40 TDP1 CPT	IL1B secr inh	TDP1 cell noCPT
Cc1ccc(-c2nc(S(=O)(=O)c3ccc(C)cc3)c(SCC(=O)Nc3ccc(F)cc3)o2)cc1	-	-	0	16µM	-	23µM
Cc1ccc(Cn2cc(C=O)c(-c3ccc(C)cc3)n2)cc1	?	0	0	?	-58.2	?
CC12CCC(=O)C=C1CC(N1CC1)C1C2CCC2(C)C(O)CCC12 (stereo unspecified)	-	-	0	1.8µM	0	2.6µM
CCCNS(=O)(=O)c1ccc(OCC(=O)N2CCN(Cc3ccc4c(c3)OCO4)CC2)cc1	0[0.365 µM]	-	0	?	0	12µM
COc1ccc(C(=O)O[C@H]2CC[C@@]3(C)C4CCC5[C@]6(O)C[C@H](O)[C@@]7(O)C(CN8C[C@@H](C)CC[C@H]8[C@@]7(C)O)[C@]6(O)C[C@@]53O[C@@]42O)cc1OC (stereo partly specified)	-	-	-	0	-	0
CC(=O)c1cn(Cc2ccccc2C#N)c2ccccc12	?	3.2µM	0	2.1µM	0	1µM
O[C@H]1CCCC[C@H]1N1CCC(c2ccccc2)CC1	0	0	-	0	-	0
CCOC(=O)c1ncc2[nH]c3ccc(OCc4ccccc4)cc3c2c1COC	0	4.5µM	-	-	-	-
NC(Cc1ccccc1)c1csc(Nc2ccccn2)n1 (stereo unspecified)	-	-	0	?	0	?
CCN(CC)c1nc2ccccc2nc1C(=O)Nc1cccc(C(C)=O)c1	-	-	0	?	-	?
COC(=O)C1=C(c2ccc(-c3ccccc3)c(F)c2)C[C@@H]2CC[C@H]1N2C(=O)NCCNC(C)=O	-	-	0	20.6µM	0	?
COC(=O)C1=C(c2ccc(F)cc2OCc2ccccc2)C[C@@H]2CC[C@H]1N2C(=O)NCc1ccc(OC)cc1	-	-	0	?	?	?
COCCCN1Cc2ccccc2C1=N	0	0	0	0	0	0
Cc1ccc(-c2nc3ccccc3c(=O)n2-c2cccc(O)c2)cc1	0	0	0	2.3µM	0	8.2µM
O=c1[nH]c2ccccc2n1C1CCN(Cc2ccc(-c3nc4ccc(F)cc4nc3-c3ccccc3)cc2)CC1	-	-	0	4.11µM	-61.2	6.51µM
CC(CC(C#N)(c1ccccc1)c1ccccc1)N(C)C (stereo unspecified)	-	-	0	?	0	?
